# Measurements reported in a collection of fitness landscapes (doi:10.1016/j.celrep.2020.107928).
# Whole data set: some 81,000 sequences, median “one-hybrid fitness for binding NBS DNA” near -0.1, cut for the highest 2% near 0.36. The entries come from a sample that favours the highest values as a whole.
# B1: Caulobacter ParB omega fusion; a variant is named by its letters at X, in order, B8GW30 (parent)
# chain: MESVVVGEPGMSEGRRGLGRGLSALLGEVDAAPAQAPGEQLGGSREAPIEILQRNPDQPRRTFREEDLEDLSNSIREKGVLQPILVRPSPDTAGEYQIVAGERAWRAAQRAGLKTVPIMVRELDDLAVLEIGIIENVQRADLNVLEEALSYKVLMEKFERTQENIAQTIGKSXSHVANXMRLLXLPDEVQSYLVSGELTAXHARAIAAAADPVALAKQIIEGGLSVRETEALARKAPNLSAGKSKGGRPPRVKDTDTQALESDLSSVLGLDVSIDHRGSTGTLTITYATLEQLDDLCNRLTRGI
# Variants of: B1
# Test: one-hybrid fitness for binding NBS DNA (the Noc-binding site; scaled: cognate 1, non-cognate 0); higher = stronger binding
# Settings: with NBS DNA site
# How it was run: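 Fitness here means the log change in variant-to-wild-type read ratio between plasmids sequenced before and after selection. That scale was set so cognate equals 1 and non-cognate equals 0. The selection was a bacterial one-hybrid screen of Caulobacter ParB libraries, four specificity codons randomised, in E. coli USO carrying a HIS3 reporter with the site 19 bp from the promoter, grown 48 hours at 37°C on M9-minus-histidine with 0.1 mM IPTG and 5 mM 3-AT.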
row,Variant,one-hybrid fitness for binding NBS DNA
1,QRGT,0.822
2,QRHT,0.789
3,QPET,≤ 0.2
4,NRHT,≤ 0.2
5,DRGT,≤ 0.2
6,QRDT,0.671
7,DRHT,≤ 0.2
8,NRGT,≤ 0.2
9,QTET,0.439
10,QTEH,≤ 0.2
11,LHGL,≤ 0.2
12,SEHS,≤ 0.2
13,AWHA,≤ 0.2
14,AGPD,≤ 0.2
15,CCAY,≤ 0.2
16,GPLH,≤ 0.2
17,DGTS,≤ 0.2
18,QWNT,≤ 0.2
19,QRET,0.603
20,QRNT,0.822
21,QCET,0.352
22,QRWG,≤ 0.2
23,DRNT,≤ 0.2
24,QRYT,0.744

row,Variant,one-hybrid fitness for binding NBS DNA
1,QRWT,0.707
2,QSET,0.253
3,QRWF,≤ 0.2
4,DPRH,≤ 0.2
5,TCSP,≤ 0.2
6,EGGL,≤ 0.2
7,QSFQ,≤ 0.2
8,PGPS,≤ 0.2
9,LKHN,≤ 0.2
10,PPQT,≤ 0.2
11,VKFG,≤ 0.2
12,DVTN,≤ 0.2
13,TRRA,0.25
14,LSWG,≤ 0.2
15,KASG,≤ 0.2
16,PNWS,≤ 0.2
17,ISHA,≤ 0.2
18,TEKA,≤ 0.2
19,QRRT,0.863
20,QRLT,0.731
21,QKES,0.275
22,QKEH,≤ 0.2
23,QFRT,0.309
24,DRCT,≤ 0.2

row,Variant,one-hybrid fitness for binding NBS DNA
1,QRRE,0.346
2,QACT,0.363
3,QKET,0.391
4,QRLM,0.322
5,QRCT,0.806
6,QILT,0.236
7,TPVD,≤ 0.2
8,FWLS,≤ 0.2
9,STAF,≤ 0.2
10,DGKR,≤ 0.2
11,RSDQ,≤ 0.2
12,NRPR,≤ 0.2
13,VFEC,≤ 0.2
14,SCLN,≤ 0.2
15,DRQT,≤ 0.2
16,NRST,≤ 0.2
17,QFST,≤ 0.2
18,QRQT,0.755
19,QRST,0.772
20,QIQT,0.283
21,TYAY,≤ 0.2
22,MPCT,≤ 0.2
23,SIMW,≤ 0.2
24,VASM,≤ 0.2

row,Variant,one-hybrid fitness for binding NBS DNA
1,GSLP,≤ 0.2
2,QIRP,≤ 0.2
3,QIRH,0.44
4,QIIS,≤ 0.2
5,QIRD,≤ 0.2
6,QIYS,0.27
7,QIRS,0.539
8,RWRF,≤ 0.2
9,LTWA,≤ 0.2
10,KKKG,≤ 0.2
11,AEER,≤ 0.2
12,QAKT,0.692
13,QLKT,0.673
14,QAVT,0.296
15,QIKT,0.574
16,QCKT,0.778
17,QIVT,0.236
18,QPKT,0.201
19,QLVT,0.276
20,QWKT,0.25
21,LDLK,≤ 0.2
22,AVEL,≤ 0.2
23,SLSN,≤ 0.2
24,QSKT,0.699

row,Variant,one-hybrid fitness for binding NBS DNA
1,QHVT,0.327
2,QFKT,0.388
3,QHKT,0.732
4,QHIT,0.349
5,QFVT,≤ 0.2
6,QEKT,≤ 0.2
7,QSVT,0.328
8,QFYT,≤ 0.2
9,WSSW,≤ 0.2
10,LFHV,≤ 0.2
11,YELS,≤ 0.2
12,IALF,≤ 0.2
13,ESMD,≤ 0.2
14,RSFQ,≤ 0.2
15,RRND,≤ 0.2
16,RRNN,0.493
17,RCNN,≤ 0.2
18,RCDH,≤ 0.2
19,RRNH,0.63
20,RRDH,0.371
21,RRNP,≤ 0.2
22,RRDN,≤ 0.2
23,ANST,≤ 0.2
24,CRRH,≤ 0.2

row,Variant,one-hybrid fitness for binding NBS DNA
1,RNTT,0.215
2,DAPG,≤ 0.2
3,GCTC,≤ 0.2
4,QTHI,0.228
5,QNEM,≤ 0.2
6,WTRW,≤ 0.2
7,TLWY,≤ 0.2
8,RRFT,0.777
9,RRAT,0.782
10,RRAC,0.328
11,RRFG,0.279
12,RRFQ,0.267
13,RRAF,≤ 0.2
14,SIPE,≤ 0.2
15,IQKV,≤ 0.2
16,PDCE,≤ 0.2
17,FSMS,≤ 0.2
18,KQDT,≤ 0.2
19,QQNT,0.596
20,QQDF,≤ 0.2
21,QQNP,≤ 0.2
22,QQNN,0.231
23,QQDT,0.428
24,VNKV,≤ 0.2

row,Variant,one-hybrid fitness for binding NBS DNA
1,GVQT,≤ 0.2
2,RNWC,≤ 0.2
3,AVGK,≤ 0.2
4,QHHA,0.238
5,QWGA,≤ 0.2
6,QPNA,≤ 0.2
7,QMGA,0.253
8,QTPA,≤ 0.2
9,QTGA,0.466
10,QTYA,0.427
11,QTHA,0.441
12,QSNA,0.308
13,QCNA,0.369
14,QLHA,≤ 0.2
15,QTLA,0.329
16,LHCQ,≤ 0.2
17,VMLE,≤ 0.2
18,LRND,≤ 0.2
19,AEHT,≤ 0.2
20,QKAA,0.319
21,QTQA,0.432
22,QCSA,0.302
23,QSCA,≤ 0.2
24,QTFA,0.301

row,Variant,one-hybrid fitness for binding NBS DNA
1,QTSA,0.397
2,QTAA,0.44
3,QDQA,≤ 0.2
4,QCCA,0.326
5,QLQA,0.204
6,QASA,≤ 0.2
7,QTCA,0.378
8,SFSC,≤ 0.2
9,PSTY,≤ 0.2
10,KYQS,≤ 0.2
11,AEHP,≤ 0.2
12,CVMI,≤ 0.2
13,VVAR,≤ 0.2
14,NSNP,≤ 0.2
15,SNRD,≤ 0.2
16,YAHR,≤ 0.2
17,QTRA,0.712
18,QTVA,0.317
19,QTKA,0.708
20,NTKA,≤ 0.2
21,QAWA,≤ 0.2
22,QTIA,0.224
23,QPAA,≤ 0.2
24,QCWA,0.205

row,Variant,one-hybrid fitness for binding NBS DNA
1,QSAA,0.273
2,QTWA,0.367
3,QCAA,0.393
4,QTMA,0.32
5,NGIG,≤ 0.2
6,PFPE,≤ 0.2
7,GKAT,≤ 0.2
8,ATEG,≤ 0.2
9,TRRP,≤ 0.2
10,HLQN,≤ 0.2
11,QINA,0.21
12,QCTA,0.326
13,QTNA,0.505
14,QKDA,≤ 0.2
15,QTDA,0.255
16,QLNA,0.219
17,QTTA,0.399
18,QPTA,≤ 0.2
19,QKNA,0.378
20,ISCK,≤ 0.2
21,MLLV,≤ 0.2
22,LQRF,≤ 0.2
23,HHLI,≤ 0.2
24,LHQS,≤ 0.2

row,Variant,one-hybrid fitness for binding NBS DNA
1,RWYR,≤ 0.2
2,RINH,≤ 0.2
3,RCNR,0.586
4,RSDR,≤ 0.2
5,RSNR,0.526
6,RIDR,≤ 0.2
7,RWNR,0.436
8,RFNR,0.325
9,RPNR,≤ 0.2
10,RWDR,≤ 0.2
11,RSNH,0.223
12,RINR,0.524
13,GSSG,≤ 0.2
14,PGTF,≤ 0.2
15,LPSK,≤ 0.2
16,PGGS,≤ 0.2
17,RQIG,≤ 0.2
18,MIKI,≤ 0.2
19,NGIR,≤ 0.2
20,FGEY,≤ 0.2
21,RHNR,0.539
22,RHNN,≤ 0.2
23,RHDR,0.216
24,NDST,≤ 0.2

row,Variant,one-hybrid fitness for binding NBS DNA
1,SAPN,≤ 0.2
2,YTYC,≤ 0.2
3,QRSF,0.262
4,QRSG,0.339
5,QRQR,0.987
6,QRRR,1.1
7,NRRR,0.251
8,QRYR,0.924
9,DRYR,≤ 0.2
10,QRQL,0.255
11,NRYR,≤ 0.2
12,DRRR,0.215
13,QRSR,0.997
14,NRQR,≤ 0.2
15,RCHV,≤ 0.2
16,LHEL,≤ 0.2
17,TCPE,≤ 0.2
18,KYMS,≤ 0.2
19,QRLF,0.238
20,DRCR,≤ 0.2
21,NRGR,≤ 0.2
22,DRGR,≤ 0.2
23,QRGR,1.04
24,QRLQ,0.327

row,Variant,one-hybrid fitness for binding NBS DNA
1,QRLR,0.945
2,QRCR,0.981
3,QRDR,0.679
4,QDCR,≤ 0.2
5,DAMG,≤ 0.2
6,RDCF,≤ 0.2
7,SWLF,≤ 0.2
8,THYV,≤ 0.2
9,EPRD,≤ 0.2
10,AGTM,≤ 0.2
11,AMGA,≤ 0.2
12,QRHR,1.06
13,NRNR,≤ 0.2
14,DRNR,≤ 0.2
15,QRNR,1.03
16,NRHR,≤ 0.2
17,DRHR,≤ 0.2
18,TTSN,≤ 0.2
19,DLQW,≤ 0.2
20,DYWR,≤ 0.2
21,QHFS,≤ 0.2
22,QHFR,0.408
23,QHAR,0.523
24,QHFN,≤ 0.2

row,Variant,one-hybrid fitness for binding NBS DNA
1,QHAN,≤ 0.2
2,QHAH,≤ 0.2
3,GISW,≤ 0.2
4,ACMF,≤ 0.2
5,RFMI,≤ 0.2
6,EHLG,≤ 0.2
7,SCYH,≤ 0.2
8,MRMG,≤ 0.2
9,RYDT,0.204
10,RYLD,≤ 0.2
11,RYPT,≤ 0.2
12,RYKT,0.604
13,RYNT,0.514
14,RYWT,0.281
15,RYVT,0.229
16,RYLT,0.366
17,RYYT,0.349
18,RYRT,0.664
19,RYNP,≤ 0.2
20,RYLH,≤ 0.2
